Reference: PubChem BioAssay AID720650 (Broad Institute, 2013)
A number with no mark means an inactive call. Activity calls are given as the source filed them. No rule for the calls is given here.

assay: C difficile toxins, biochemical counterscreen, UDPG substrate absence, confirmatory dose response (AID 720650); settings: series mostly up to 19.5 µM

Row | Structure (SMILES) | AC50
1 | O=C(Nc1ccc(N2CCOCC2)c(Cl)c1)c1ccc(F)cc1 | inactive
2 | CCN1/C(=C2\OC(=S)N(C)C2=O)C=Cc2ccccc21 | inactive
3 | CSc1cccc(NC(=O)CCc2ccccc2)c1 | inactive
4 | COC(=O)C(C(=O)OC)C(CC(=O)c1ccc(Br)cc1)c1ccccc1 (stereo not drawn) | inactive
5 | COC(=O)C(Cc1ccccc1)NC(=O)CSc1nc(C)cc(=O)[nH]1 (stereo not drawn) | inactive
6 | O=C(Nc1nnc(-c2ccco2)o1)C1CC1 | > 39 µM
7 | Cc1c(CCCC(=O)O)sc(N)c1C(=O)c1cccc(C(F)(F)F)c1 | inactive
8 | CCCCNC(=O)C1CCN(S(=O)(=O)c2c(C)noc2/C=C\c2ccc(OC)cc2)CC1 | inactive
9 | NC(=O)Nc1ccc(Nc2ccccc2)cc1 | > 39 µM
10 | O=C(Cc1ccccn1)c1ccncc1 | inactive
11 | O=C(NCc1nnc2c(C(F)(F)F)cc(Cl)cn12)c1cccnc1 | inactive
12 | CCN(CCN(C)C)C(=O)C1CCN(S(=O)(=O)c2c(C)noc2/C=C/c2ccccc2F)CC1 | inactive
13 | CC(=O)N(c1ccccc1C)S(=O)(=O)c1ccc(Cl)cc1 | inactive
14 | CCOC(CCNC(=O)c1cn(CCOC)c(=O)c2c1c1ccccc1n2C)OCC | inactive
15 | CCOC(=O)c1ccc(N=c2sc(C(=O)OC)cc(=O)n2CCCN2CCOCC2)cc1 | inactive
16 | Nc1c(Cl)ncnc1NCCc1ccc(O)cc1 | 18.6 µM (active)
17 | NC(=O)C1(Nc2ccc(-c3ccc(Br)cc3)cc2)CCCC1 | inactive
18 | CCCNC(=O)C[C@H]1CC[C@@H]2[C@@H](COc3ccc(NC(=O)c4ccc(Cl)cc4)cc3C(=O)N2C)O1 | > 39 µM
